# Measured values taken from ChEMBL document CHEMBL3988442, “University of Dundee, Small-Polar-MMV Screening Library” (2021).
# Among all 48,000 compounds or so, about 13,000 (27%) showed an effect of 50% or more. The list shows a part of the results.
# System: Wolbachia pipientis
# Assay: Anti-Wolbachia Cell-Based Screen
# Format: functional
# Parameters: scale not given: in the data most compounds retested in dose-response had high values
# Conditions: 5 µM
row,SMILES,Percent Effect
1,Cc1ccc(CN2CCC[C@]3(C(=O)O)CN(C)C[C@@H]3C2)s1.O=C(O)C(F)(F)F.O=C(O)C(F)(F)F,119.8%
2,Cc1nc(C(F)(F)F)nc(N2CCC3(CC2)CC(C(=O)O)N(C)C3)c1C (stereo not given),-7.708%
3,O=C(c1ccncc1)N1CCCC1C1CCN(Cc2ccccc2)CC1 (stereo not given),-37.72%
4,CN1CCN(C(=O)Cc2ccccn2)Cc2cccnc21,-6.313%
5,CC(C)c1cc(NCC2(N3CCOCC3)CCCCC2)ncn1,-13.37%
6,CC(Nc1ccn(Cc2ccccn2)n1)C(=O)NC(C)(C)C (stereo not given),22.79%
7,COC(=O)c1ccc(S(=O)(=O)NCc2cccnc2N(C)C)cc1,-18.83%
8,Cn1c(=O)ccn(CC(=O)Nc2cnccc2O)c1=O,-3.574%
9,CC(C)NC(=O)c1ccc2c(c1)nc1n2CCN(C(C)C)C1,-1.576%
10,Cc1nn2c(N3CCC(O)C3)cc(-c3ccccc3)nc2c1C (stereo not given),3.691%
11,CCOCc1ccc(CNc2cncc(-n3cccn3)n2)cc1,106.2%
12,Cc1c[nH]c(C2CCCN(C(=O)CCc3c(C)n[nH]c3C)C2)n1 (stereo not given),139.5%
13,CCC(CO)N(Cc1ccsc1)Cc1c(C)nn(C)c1Cl (stereo not given),83.51%
14,Cc1occc1C(=O)N1Cc2nccn2CC(CN2CCCC2)C1.O=C(O)C(F)(F)F (stereo not given),-14.64%
15,COC(=O)N1CCCC(C(=O)N(C)C)C1 (stereo not given),5.213%
16,COc1ccc(/C=C/CN2CCN(c3ncccc3C(N)=O)CC2)cc1,-5.557%
17,CCn1nc2c(cc1=O)CN(CC(=O)Nc1cc(C)no1)CC2,-6.307%
18,CCc1cnc(CNc2ccc(C(=O)NCc3ccco3)cc2C)o1,4.048%
19,COc1cccc(CNC(=O)c2ccccc2-n2cnc(CN)c2)c1,113.9%
20,NC(=O)NC(CC(=O)NCCc1cccc(F)c1)c1cccs1 (stereo not given),2.392%
21,O=C(NCc1ccco1)[C@@H]1C[C@H]2OCC[C@H]2N(c2ncc(F)cn2)C1,12.25%
22,Cc1nc(COC[C@@]23CCC[C@@H]2CN(CC2CCOCC2)C3)cs1.O=C(O)C(F)(F)F,1.66%
23,COCCN(Cc1cnn(C)c1)c1nc2c(s1)c(C)nn2C,-9.354%
24,Cc1ccc(CC(NC(=O)Cn2cnnn2)c2ccccn2)cc1 (stereo not given),13.96%
25,O=C(c1cccnc1N1CCCC1)N1CCOC(c2ccccc2)C1 (stereo not given),5.885%
26,CCOc1ccc(NC(C)C(=O)NCCc2cccs2)cc1CO (stereo not given),-30.37%
27,CCc1cc(O)nc(C2CCCN2C(=O)c2cccnc2)n1 (stereo not given),-9.162%

row,SMILES,Percent Effect
1,Cc1noc(C)c1CCC(=O)N1CCN(CCn2cccn2)CC1,-16.11%
2,N#Cc1ccnc(N2CCN(C(=O)NC3CCS(=O)(=O)C3)CC2)c1 (stereo not given),5.841%
3,O=C(NCc1ccncc1)N(Cc1ccccc1F)C1CC1,1.311%
4,O=C(O)[C@@H]1CN(C(=O)CCc2ccccn2)C[C@H]1c1ccccc1,11.77%
5,Cc1cc(C(=O)N2C[C@H](c3ccccc3)[C@@H](N)C2)c2ccc(F)cc2n1,109.4%
6,CC(NCc1ccccc1O)c1ccc(-n2ccnc2)cc1 (stereo not given),4.863%
7,Cc1cc(CC(=O)N(C)Cc2cccc(OC(C)C)c2)n[nH]1,0.9226%
8,COC(=O)c1cc2n(n1)CCN(C(=O)c1csc(CN(C)C)n1)C2,85.52%
9,CCC(C)N(Cc1ccncc1)Cc1ccccc1Cn1cccn1 (stereo not given),4.156%
10,Cl.Cl.O[C@@H]1C[C@@](CNCc2ccc(Cl)cc2)(COc2cccnc2)C[C@@H]1O,-11.4%
11,Cc1ccccc1CNC(=O)C1CCN(Cc2nccn2C)CC1,101.3%
12,CCn1c(N)nc2cc(C(=O)N3CCN(c4ccncc4)CC3)cnc21,-2.234%
13,O=C(CCc1nccs1)N1CCN(c2ccc(Br)cn2)CC1,15.4%
14,CC(C)c1cc(C(=O)N2CCN(Cc3ccco3)CC2)n[nH]1,11.56%
15,CC(C)CS(=O)(=O)CCNC(=O)Nc1cccc2ncccc12,3.388%
16,CC(C)CNC(=O)c1ccc(NC(=O)NCC2CC2)cc1Cl,-12.02%
17,O=C(NS(=O)(=O)Cc1ccon1)c1ccsc1,-7.233%
18,O=C(NCCc1cccnc1)N1CCCC1c1ccsc1 (stereo not given),4.878%
19,CC(=O)N1CCC2(CC1)CN(C(=O)C1CC1)c1ccc(F)cc12,-23.77%
20,Cc1ncc(-c2ccnc(N3CCC[C@@H]3CO)n2)c(-c2cccnc2)n1,102.7%
21,Cn1nc2c(cc1=O)CN(Cc1nc(C(C)(C)C)no1)CC2,5.069%
22,CCn1cc(CN2CCC(N3CCC(O)CC3)CC2)cc1C#N,0%
23,O=C(Cc1ccccn1)N1CCN(C(=O)c2cccc3[nH]ncc23)CC1,0.8571%
24,O=C(NCc1cccnc1N1CCCCC1)c1ccc2c(c1)OCO2,108.4%
25,Cc1csc(CCNC(=O)C2CCCN(C3CCOCC3)C2)n1 (stereo not given),-10.65%
26,c1cnn(CC2CN(Cc3csc(C4CCCCC4)n3)CCO2)c1 (stereo not given),111.5%
27,COc1ccc(F)c(CN2CCCC(O)(CNCC(C)(C)C)C2=O)c1 (stereo not given),1.776%

row,SMILES,Percent Effect
1,O=S(=O)(c1ccccc1)N1CCN(Cc2ccc(F)cc2Br)CC1,23.46%
2,Cc1nc(C)n(CC2CN(CCc3ccncc3)CCO2)n1 (stereo not given),-6.873%
3,Cc1ncsc1CN1CC[C@H]2OCC[C@@]2(C(=O)N(C)C)C1,3.882%
4,CNC(=O)C(c1cccc(Cl)c1)C(C)C (stereo not given),-9.115%
5,Cc1nc(CN2CCCC(NCc3sccc3C)C2)no1 (stereo not given),84.94%
6,CCCN(Cc1ccc(OC)nc1)Cc1ccccc1OC,7.541%
7,CC(O)Cc1cn(CC2CCN(c3nccc4occc34)CC2)nn1 (stereo not given),2.668%
8,CSc1nnc(CNC(=O)Nc2ccccc2Br)n1C,152.8%
9,CC(CO)(NC(=O)Nc1nnc(C(F)F)s1)C1CC1 (stereo not given),-2.731%
10,CS(=O)(=O)N1Cc2ccccc2CC2(CCN(Cc3ccncc3)C2)C1 (stereo not given),115%
11,NC(=O)C1CCCN1CCCc1ccc(Cl)cc1 (stereo not given),-0.6682%
12,CC(C)N1CCOC[C@H]1c1nc(-c2ccncc2)c[nH]1,8.176%
13,O=C(O)c1ccnc(-c2ccnc(COc3ccc(Cl)cc3)n2)c1,-21.17%
14,CC(=O)NCCCSC1CCCN(c2ccccc2F)C1=O (stereo not given),-23.33%
15,CCc1ccc(C2c3nc[nH]c3CCN2Cc2nccn2CC)nc1 (stereo not given),105%
16,Cc1noc(C)c1S(=O)(=O)N1CCC(Oc2ccccn2)CC1,2.267%
17,CCOCC(C)(C)NC(=O)Nc1cc(F)ccc1OC,-3.533%
18,CC(C1CCN(Cc2cnn(C)c2C2CC2)CC1)N1CCCC1 (stereo not given),22.88%
19,O=C(NCC1CCOCC1)c1cc(-c2cccnc2)c2cnccc2n1,94.41%
20,Cc1ccc(CN2CCO[C@@H]3C[C@@H](C(=O)NC(C)C)C[C@H]32)o1.O=C(O)C(F)(F)F,-8.614%
21,CN(C)C1COC2(CCN(C(=O)c3cccc(Cl)c3)CC2)C1.O=C(O)C(F)(F)F (stereo not given),-2.157%
22,CCc1nnc(N[C@H](C)c2cccc(OC)c2)o1,-47.91%
23,O=C(C1CCCC1)N1CC2(CCN(C3COC3)C2)Cc2ccccc21 (stereo not given),95.07%
24,Cc1n[nH]c(C2CN(C(=O)c3ccon3)CCO2)n1 (stereo not given),-8.521%
25,CC(CC#N)N(C)Cc1ccccc1Cl (stereo not given),14.98%
26,Cc1ccc(CN2CCN(Cc3nccn3C)[C@H]3CS(=O)(=O)C[C@H]32)o1,91.25%
27,O=c1oc(-c2ccc(F)cc2)nn1CN1CCSCC1,92.99%

row,SMILES,Percent Effect
1,O=C(O)C(F)(F)F.c1cnc(N2CCO[C@H]3CN(Cc4csnn4)C[C@H]32)cn1,6.84%
2,Cc1cc(NC(=O)CN2CCN(c3nccs3)C(C)C2)no1 (stereo not given),110.3%
3,CNC(=O)CCc1cccc(C2CCCN(c3cc(C)ncn3)C2)n1 (stereo not given),97.41%
4,CNC(=O)c1cnc(/C=C/c2cc(OC)c3c(c2)OCCO3)s1,15.86%
5,Cc1cc(NC2CCN(c3ccccc3)C2)n2ncnc2n1 (stereo not given),-12.56%
6,CN(Cc1c[nH]nc1-c1ccc(F)cc1F)Cc1nccn1C,-2.031%
7,CS(=O)(=O)NCC1CCCN(C(=O)Nc2cccc3ccccc23)C1 (stereo not given),98.14%
8,Cc1c(NC(=O)C(C)N(C)C)c(=O)n(-c2ccccc2)n1C (stereo not given),117.4%
9,O=C(N1CCCC1)N1Cc2nccn2CC(COc2cccnc2)C1.O=C(O)C(F)(F)F (stereo not given),96.45%
10,Cc1ccccc1CSc1nc(N)cc(N2CCCC(O)C2)n1 (stereo not given),-23.5%
11,Cn1ccnc1C(O)(CCNCc1ccco1)C(F)(F)F (stereo not given),-13.62%
12,CCc1nsc(N2CCN(CC(=O)NCc3cccnc3)CC2)n1,5.46%
13,Cc1nc(C)n(CC2CN(Cc3cccc4c3OCCO4)CCO2)n1 (stereo not given),-0.04658%
14,CCc1nc(CNC(C)c2cccc(N3CCCC3=O)c2)cs1.Cl (stereo not given),4.92%
15,Cc1nn(C)c(C)c1C(C)NC(=O)c1cc(CN2CCC(O)CC2)on1 (stereo not given),-4.084%
16,FC(F)Oc1ccc(NCc2nc(C3CC3)no2)c(OC(F)F)c1,6.863%
17,CCc1noc(CN2CCCC2c2noc(C3CC3)n2)n1 (stereo not given),2.482%
18,CC(C)N1CCC(C(=O)N2CCC(c3ccc(F)cc3)C2)CC1 (stereo not given),11.91%
19,c1nc(C2CCCCO2)ncc1CN1CCOCC1 (stereo not given),157.1%
20,COc1ccccc1CN1CCC(Cc2cnc(CN(C)C)cn2)CC1,110%
21,COCCN(Cc1ccc(F)cc1Cl)C(=O)c1cc(C)n[nH]1,6.366%
22,NC(=O)CSc1ccccc1NC(=O)C1CCCCC1,84.77%
23,COC(=O)CN1CC(c2nc(Cc3ccccc3)no2)C1.O=C(O)C(=O)O,-2.345%
24,Cc1ccc(S(=O)(=O)NC(=O)C2(c3ccccc3)CCC2)c(C)c1,104.1%
